# GLP-1R inv ag: inverse agonists of human GLP-1 receptor; Potency, µM (top dose mostly 38.3 µM), inactives show at the top dose activity change, negative = inhibition, most hits filed as inhibitors; 1.6% of 410,000 active; HEK293 GLP-1R CRE-luciferase, luminescence, 24 h; GLP-1R form is constitutively active; P43220; further: on the % scale 0 is the no-effect control and ±100 the full control effect; nearly all actives have a fitted effect of over 55% in size
#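 Constitutively active GLP-1R drives a cAMP-responsive luciferase in stably transfected HEK293 cells; test compounds are added after overnight (12 h) attachment and left 24 hr, and signal loss in luminescence marks inhibition.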
# Gal4-VP16 FLuc: inhibits Gal4-VP16 luciferase reporter, ROR gamma counter-screen; Drosophila S2 Gal4-VP16 UAS-luciferase, luminescence, 20 h; Potency, µM (top dose mostly 53.6 µM), inactives show at the highest dose activity, negative = inhibition, usual class: inhibitors; 3.5% of 310,000 active;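 further: Gal4-VP16 expression switched on by copper sulfate through the metallothionein promoter; on the % scale 0 is the no-effect control and ±100 the full control effect; nearly all actives have a fitted effect of over 50% in size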
# GLP1R ag: GLP-1 receptor (human) agonism. P43220. 0.007% of 380,000 active. HEK293 GLP-1R CRE-luciferase, luminescence, 4-6 h; cells express a hypersensitive GLP-1R form. AID 624172. Potency, µM (top dose mostly 45.6 µM), inactives show at the highest dose activation, usual class: activators; further: % of control where 0% means no effect
# HEK293 tox: cytotoxic in the GLP-1 receptor inverse agonist counter-screen | HEK293 cAMP-luciferase reporter cells, luminescence, 24 h | Potency, µM (highest dose often 38.3 µM), for inactives: at the highest dose activity change, negative = inhibition, actives largely listed as inhibitors | 0.13% of 410,000 active;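 further: loss of luciferase light is scored as toxicity; on the % scale 0 is the no-effect control and ±100 the full control effect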
#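 Luminescence readout: signal drop marks cytotoxicity. Plated cells grew 12 h at 37 °C, 5% CO2, received 23 nL compound for 24 h, then got luciferase reagent, read after 12 min at RT.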
# RORg inh: inhibitors of mouse ROR gamma transcriptional activity. Drosophila S2 Gal4-RORgamma UAS-luciferase reporter, 20 h. Potency, µM (highest dose often 53.6 µM), for inactives: at the top dose activity change, negative = inhibition, most hits filed as inhibitors. 5.4% of 310,000 active. P51450. AID 2551; further: on the % scale 0 is the no-effect control and ±100 the full control effect; nearly all actives have a fitted effect of over 60% in size
# Target sequence (P51450 whole entry, looked up, the tested form may be a part): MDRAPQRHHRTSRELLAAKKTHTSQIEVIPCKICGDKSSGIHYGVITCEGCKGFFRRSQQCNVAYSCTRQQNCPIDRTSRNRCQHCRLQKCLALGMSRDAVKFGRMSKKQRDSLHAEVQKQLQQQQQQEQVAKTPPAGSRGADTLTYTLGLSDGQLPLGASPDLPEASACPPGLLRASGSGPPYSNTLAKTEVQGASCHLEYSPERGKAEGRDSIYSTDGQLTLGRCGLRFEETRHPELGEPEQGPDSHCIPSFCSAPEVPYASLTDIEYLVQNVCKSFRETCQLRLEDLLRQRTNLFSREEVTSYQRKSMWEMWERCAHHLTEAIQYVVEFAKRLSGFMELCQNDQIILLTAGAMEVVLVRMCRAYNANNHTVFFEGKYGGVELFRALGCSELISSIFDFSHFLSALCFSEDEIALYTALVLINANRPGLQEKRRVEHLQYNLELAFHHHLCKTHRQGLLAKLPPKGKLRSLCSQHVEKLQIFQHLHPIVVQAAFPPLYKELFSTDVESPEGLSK
#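 Stable Schneider cell line, Gal4 DNA-binding domain fused to ROR gamma, UAS-luciferase. Cmpd 1 hr RT → CuSO4 700 uM final → 20 hr RT → luciferase reagent 10 min → luminescence.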
# * = called active by the depositor; ? = inconclusive; nt = no result given; [ ] = remark or other dose. Sampled rows, rich in hits. Any-hit rate of the full collection: about 5.9%. The call rests on the fitted dose curve; in most records, active means well fitted curve in the direction sought with a large enough effect; inconclusive means small, poorly fitted or top-dose-only effect, or another doubt; inactive means no such curve, though single readings can be large; an effect the other way counts as inactive or inconclusive. Potency means the concentration at half of the fitted maximal effect.
SMILES,GLP-1R inv ag,Gal4-VP16 FLuc,GLP1R ag,HEK293 tox,RORg inh
CC1CCCN(c2ncnc3c2cnn3-c2ccc(Cl)cc2)C1 (centres undefined),-78.2%,-75.4%,-5.1%,-1.1%,-40.5%
Cc1cccn2c(=O)c3cc(C(=O)NC(C)C)n(C)c3nc12,18.4%,nt,nt,-11.4%,nt
Cc1ccc(F)cc1NC(=O)CCc1c(C)nn(-c2ccc(N3CCCCC3)nn2)c1C,?,-0.1%,5.7%,-5.6%,-11.6%
Oc1ccc(CN2CCCc3ccccc32)c2cccnc12,-7.4%,12.6µM*,-22.9%,?,7.94µM*
CCOc1ccc(Nc2nc(N)nc(CN3CCN(c4ccccc4F)CC3)n2)cc1,?,-5.5%,9.4%,-26.0%,11.2µM*
C[C@H](NC(=O)c1nc[nH]c1C(=O)N[C@@H](Cc1ccccc1)C(=O)OC(C)(C)C)c1ccccc1,?,11.2µM*,10.7%,10.9%,7.08µM*
COc1ccc(NC(=S)NCc2ccccn2)cc1OC,3.1%,?,10.1%,-4.3%,?
S=C(NCCc1ccccc1)NCC(c1ccco1)N1CCCCC1 (centres undefined),7.08µM*,?,22.7%,-24.2%,10µM*
O=C(c1ccccc1F)N1c2nc(-c3ccco3)nn2C2(CCCCC2)[C@@H]2CCCC[C@@H]21,?,nt,nt,1.6%,nt
CN(C)S(=O)(=O)c1ccc(Nc2nc(C3CC3)nc3c2nnn3Cc2ccccc2Cl)cc1,-13.7%,3.98µM*,-3.3%,-5.7%,-33.1%
COc1ccc(C/C(C)=N/NC(=S)Nc2ccc(Cl)cc2)cc1,28.3%,?,10.9%,?,11.2µM*
Cc1ccc(C)c(N(C)C(=O)Cc2c(C(=O)O)[nH]c3ccc(Cl)cc23)c1,-5.6%,nt,23.9%,-7.4%,nt
COc1cc(CN(C)Cc2cc(=O)n3ccsc3n2)ccc1OC(F)F,13.4%,15.8µM*,4.1%,-1.3%,-14.5%
COC(=O)c1sccc1S(=O)(=O)N(CC(=O)Nc1cc(C)ccc1C)c1ccc(C)c(C)c1,12.6µM*,nt,nt,-4.6%,nt
Cn1nc(C(F)(F)F)c(-c2ccc(Br)cc2)c1NC(=O)c1cccnc1,?,6.3%,7.4%,-14.3%,44.9%
CCOc1ccccc1-n1c(N)c(C(=O)OC)c2nc3ccccc3nc21,7.7%,nt,6.9%,19.6%,nt
COc1ccc(-c2csc(Nc3cc(C)ccn3)n2)cc1C,-24.4%,-25.6%,10.9%,2.2%,?
O=C(NC1CCN(Cc2ccccc2)CC1)c1cccc(S(=O)(=O)Nc2ccc(Br)cc2)c1,?,nt,-4.0%,-10.9%,nt
COc1cccc(C(=O)NCC2(c3ccccc3)CCCC2)c1OC,7.08µM*,-7.4%,14.7%,2.6%,11.9%
O=C(Nc1ccncc1)c1ccc2c(c1)C(=O)N(C1CCCCC1)C2=O,-25.0%,11.2µM*,-3.7%,2.7%,?
C[n+]1ccc(/C=N/Nc2nc(Cl)c(C#N)c(Cl)c2Cl)cc1,30.2%,-7.6%,-7.1%,10µM*,-32.1%
CCOC(=O)N1CCN(C(=O)Cc2ccc(C)cc2)CC1,4.7%,0.7%,-6.4%,8.7%,6.8%
O=C(NC(=S)Nc1cnc2ccccc2c1)c1ccccc1,?,?,-3.5%,?,5.62µM*
CCN(CC)S(=O)(=O)c1cccc(C(=O)N[C@H](C(=O)NCc2ccc(Cl)cc2)C(C)C)c1,12.6µM*,3.4%,-2.0%,5.1%,11.7%
COc1ccc(Cl)cc1/C=C/c1ccc2cccc(O)c2n1,-18.6%,0.794µM*,11.4%,-4.8%,0.891µM*
SMILES,GLP-1R inv ag,Gal4-VP16 FLuc,GLP1R ag,HEK293 tox,RORg inh
c1ccc(-n2ncc3c(NCc4cccs4)ncnc32)cc1,-25.6%,-28.7%,-0.9%,-9.6%,?
O=C(c1ccc(CS(=O)(=O)c2c(Cl)cccc2Cl)o1)N1CCN(c2ccccc2)CC1,0.3%,nt,nt,-1.1%,nt
c1ccc(-c2c3ccccc3nc3[nH]c4ccccc4c23)cc1,?,?,17.4%,7.2%,11.2µM*
CC(=O)CCS(=O)(=O)c1ccc(Oc2ccc(S(=O)(=O)CCC(C)=O)cc2)cc1,?,?,-24.5%,1.4%,8.91µM*
C[C@H](NC(=O)c1nc[nH]c1C(=O)NC1CCN(C(=O)OC(C)(C)C)CC1)C(=O)OCc1ccccc1,-1.0%,?,5.1%,-13.1%,14.1µM*
O=C1CC[C@@H](C(=O)N[C@@H](Cc2cnc[nH]2)C(=O)N[C@@H](Cc2c[nH]c3ccccc23)C(=O)N[C@@H](CO)C(=O)N[C@@H](Cc2ccc(O)cc2)C(=O)O)N1,nt,-5.0%,nt,nt,-13.1%
Cc1cc(C)c2sc(NC(=O)C3=COCCO3)nc2c1,?,5.62µM*,-4.1%,-7.3%,0.794µM*
CC(C)C(C(=O)O)N1C(=O)/C(=C/c2ccc(Br)cc2)SC1=S (centres undefined),nt,?,nt,nt,39.0%
CC1CC(C)CN(C(=O)CCCn2c(=S)[nH]c3ccccc3c2=O)C1 (centres undefined),0.0%,12.6µM*,1.6%,-19.0%,7.94µM*
CC(C)CCNC(=O)CCCOc1cc(=O)n(C)c2ccccc12,32.4%,11.4%,11.4%,10.9%,12.6µM*
Nc1c(Cl)ncnc1N/N=C/c1ccnc2ccccc12,11.9%,3.1%,-1.2%,-18.1%,-28.2%
COc1ccc(C/C(C)=N/NC(=O)c2ccc(C)cc2C)cc1,-21.6%,-4.2%,8.3%,?,-41.4%
Cc1cc2c([nH]c3ccccc32)c(C)n1,10.5%,-16.0%,-0.2%,6.1%,1µM*
NC(=O)Cn1c(=O)n(CCCC(=O)NC2CCN(Cc3ccccc3)CC2)c(=O)c2ccccc21,1.0%,-6.1%,-2.2%,-10.0%,2.3%
COC(=O)Cc1ccc(NC(=S)N2CCCC(C)C2)cc1 (centres undefined),10.0%,11.2µM*,9.6%,-5.2%,12.6µM*
CC(O)CNCCCCOc1ccc(OCc2ccccc2)cc1 (centres undefined),14.1µM*,-14.3%,-1.1%,-9.4%,13.4%
COCCCNC(=O)c1ccc2c(=O)n(CC3CCCO3)c(=S)[nH]c2c1 (centres undefined),0.6%,-9.0%,0.1%,0.4%,-23.2%
O=[N+]([O-])c1ccc(N2CCOCC2)cc1O,0.7%,12.6%,3.6%,?,14.2%
O=c1[nH]c(SCc2c(F)cccc2Cl)nc2c1CCCC2,17.7%,nt,nt,5.1%,nt
CCOc1cc(/C=N/N=C(N)N)ccc1OCc1ccc(Cl)cc1,11.2µM*,8.91µM*,-32.2%,?,?
CN(C)Cc1ccccc1-c1ccc2ncnc(N3CCOCC3)c2c1,nt,-11.2%,nt,nt,-15.5%
CC(=O)/C(=N\Nc1ccccc1)Sc1nnc(-c2ccccc2)n1-c1ccccc1,-8.3%,?,-3.0%,12.8%,10µM*
C[C@H](NC(=O)c1nc[nH]c1C(=O)N[C@H](C)c1ccccc1)C(=O)OC(C)(C)C,12.0%,?,2.5%,-27.4%,?
CC(C)N1C(=O)N(c2cccc(Cl)c2)C(C)(O)CC1(C)C (centres undefined),?,-2.8%,13.9%,0.2%,7.94µM*
Nc1ncnc2c1c(I)cn2C1OC(CO)C(O)C1O (centres undefined),nt,3.98µM*,nt,nt,5.62µM*
Oc1ccc(C[C@@H]2CNC(=S)N2CCc2cc(C(F)(F)F)cc(C(F)(F)F)c2)cc1,?,?,24.9%,-26.0%,?
O=C1/C(=C/c2cccs2)NC(=S)N1C1CC1,0.7%,?,-0.4%,-15.6%,7.08µM*
COc1ccc(C2c3cccn3CCN2S(=O)(=O)c2ccc([N+](=O)[O-])cc2)cc1 (centres undefined),-29.2%,nt,nt,-13.0%,nt

# Screening results as filed in PubChem.
